# Measured values as given in PubChem BioAssay AID686978 (National Center for Advancing Translational Sciences (NCATS), 2013).
# Hit rate of the full screen: of about 420,000 compounds, about 64,000 (15%) were called active. Inconclusive results (about 27%) are left out. Not all results are given here. Unmarked numbers belong to inactive results. The call rests on the fitted dose curve; in most records, active means well fitted inhibition curve with a large enough effect; inconclusive means small, poorly fitted or top-dose-only effect; inactive means flat fitted curve, though single readings scatter.
# Experiment: qHTS for Inhibitors of human tyrosyl-DNA phosphodiesterase 1 (TDP1): qHTS in cells in absence of CPT; further: nearly all actives have a fitted effect of over 55% in size
# Conditions: DT40 Tdp1-/- hTDP1 cells, no CPT, ATP luminescence, 48 h; activity change, negative = growth inhibition: at 46.2 µM (top of the series)
# How it was run: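 Stably hTDP1-transfected Tdp1-null chicken DT40 cells were treated with library compounds minus camptothecin and grown for at least 48 hr at 37 °C, after which cellular ATP was quantified by luminescence.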
# On the % scale 0 is the no-effect control and ±100 the full control effect; potency means the concentration at half of the fitted maximal effect.
SMILES,Potency,"activity change, negative = growth inhibition"
COc1ccc(-c2nnc(SCC(=O)NC3CCCCC3)o2)cc1OC,inactive,
Cc1ccc(NC(=O)CN(C)S(=O)(=O)c2cnc[nH]2)cc1C,,-7.33%
O=C1CCCCC(=O)c2ccccc2N1,,-4.74%
COCCn1c(SCC(=O)Nc2cc(Cl)ccc2OC)nc2c(c1=O)SC(C)C2 (configuration not stated),20.6 µM (active),
O=C(CN1CCN(C2CCCCC2)CC1)Nc1ccccc1N1CCCCC1,22.4 µM (active),
Cc1ccc(C(=O)NC(=S)NCc2cccnc2)cc1,,-23.8%
CC1(C)CC(CCC(=O)Nc2ccccc2Cl)C(=O)O1 (configuration not stated),,-15.7%
CCS(=O)(=O)c1ccc2c(c1)N(S(=O)(=O)c1ccccc1)CC(C(=O)O)O2 (configuration not stated),,-5.4%
Cc1ccc(C(=O)Nc2nc3ccc(Cl)cc3s2)o1,,-29.3%
COC(=O)[C@@]12C[C@@H](CC(=O)N3CCC(c4ccccc4)CC3)C(=O)N(Cc3ccccc3)C1=CCC(C)(C)C2,14.6 µM (active),
Cc1nn(C(C)CC(=O)O)c(C)c1C (configuration not stated),,5.41%
CN(Cc1cn(Cc2ccc(C(F)(F)F)cc2)nn1)C1CN(Cc2cn(Cc3ccc(C(F)(F)F)cc3)nn2)S(=O)(=O)C1 (configuration not stated),4.61 µM (active),
O=C(CCN1C(=O)c2ccccc2C1=O)NCCN1CCOCC1,,9.53%
COc1ccccc1CCNC(=O)c1cccn1-c1nnc(N2CCCCC2)s1,1.64 µM (active),
COc1ccc(CNC(=O)C(=O)N2CCC3(CC2)OCCN3S(=O)(=O)c2ccc(C)cc2)cc1,,-24.9%
Cc1ccccc1NC(=O)CCNS(=O)(=O)c1ccc2[nH]c(=O)oc2c1,,-1.56%
C=CCOc1cccc(CNCc2cccnc2)c1,,-2.47%
CN(c1ccc(OCC(=O)O)cc1)S(=O)(=O)c1ccc2ccccc2c1,,-8.74%
O=C(O)c1cc(S(=O)(=O)N2CCCCCC2)c(Cl)cc1Cl,,-12.2%
COc1ccc(N2CCN(C3CC(=O)N(c4ccc5c(c4)OCCO5)C3=O)CC2)cc1 (configuration not stated),,5.91%
C[C@H](NC(=O)c1ccccc1Cl)C(=O)OCC(=O)N1CCN(c2ccccc2)CC1,,0.465%
CN1CCN(CC(O)COCc2ccc3c(c2)OCO3)CC1 (configuration not stated),,4.13%
COc1ccc(NC(=O)CC2SC(N3CCCCC3)=NC2=O)cc1OC (configuration not stated),,3.8%
COCCNc1nc(N)c([N+](=O)[O-])c(NCCO)n1,,-9.94%
COc1cccc(NC(=O)c2ccc(S(=O)(=O)N(C)C)cc2)c1,,2.12%
Cc1cc(S(=O)(=O)NCC(C)C)ccc1OCC(=O)NC1CC1,,4.66%

SMILES,Potency,"activity change, negative = growth inhibition"
O=C(COC(=O)C1CCCCC1)Nc1ccc([N+](=O)[O-])cc1,,-8.96%
CCNc1nc(N)nc(-c2cc(Cl)ccc2OC)n1,,-7.89%
COc1ccc2oc(C(=O)OCC(=O)N(CC(C)C)c3c(N)n(Cc4ccccc4)c(=O)[nH]c3=O)c(C)c2c1,16.4 µM (active),
O=C(NC(=O)c1ccccc1)Nc1ccccc1O,,-5.92%
CS(=O)(=O)N(CC(=O)N1CCN(c2ccc(F)cc2)CC1)C1CCCCC1,,-11.2%
CCN1C(=O)[C@@H]2[C@@H](c3ccc(-c4cccc(Cl)c4)cc3)N3CCC[C@@]3(C(=O)OC)[C@@H]2C1=O,16.4 µM (active),
Oc1ccc(/C=N/N(Cc2ccccc2)c2ccccc2)cc1,,0.739%
Cc1noc(C)c1CCC(=O)N1CCCC(CO)(Cc2ccccc2)C1 (configuration not stated),,-5.73%
CCN(CC)S(=O)(=O)c1ccc2nc(CSc3nnnn3-c3ccc(O)cc3)[nH]c2c1,,-27.3%
C/C(=N/NC(=O)C1COc2ccccc2O1)c1ccco1 (configuration not stated),,-14.3%
COc1ccc(-c2nnc(SC(C)C(=O)NC3CC3)o2)cc1 (configuration not stated),,12.8%
COC(=O)c1ccc2nc(-c3ccccc3)c(Cc3ccc(OC)cc3C)n2c1,23.1 µM (active),
Cc1ccc(F)cc1NC(=O)c1cccc(N(C)C)c1,,-1.61%
Clc1ccc(Nc2ncnc3c2nnn3Cc2ccccc2)cc1,,-17.1%
CC(=O)c1ccc(NC(=O)C(C)OC(=O)c2ccc(NS(=O)(=O)c3ccc4[nH]c(=O)[nH]c4c3)cc2)cc1 (configuration not stated),,8.98%
CCCCCC(O)c1cccc(OCc2ccc3ccccc3n2)c1 (configuration not stated),,-7.93% [at 4.12 µM]
O=C(CCn1nnc2ccccc21)OCC(=O)c1ccc([N+](=O)[O-])cc1,,-16.2%
COc1ccc(CNC2CCCCC2)cc1,,-10.9%
CCOCCCNC(=O)c1c[nH]c2cc(C)ccc2c1=O,,-26.3%
CSc1nc(-c2ccccc2Cl)nc2c1Cc1c(CO)cnc(C)c1O2,18.4 µM (active),
COC(=O)c1ccc(S(=O)(=O)N(CCO)Cc2ccccc2)n1C,,-7.81%
CCOc1ccc(-n2c(C)nc3c(cnn3-c3ccc(C)cc3)c2=O)cc1,5.8 µM (active),
CCCC(=O)N1c2ccccc2NC2=C(C(=O)CCC2)C1c1ccc(F)cc1 (configuration not stated),,-8.27%
CC(C)n1c(=S)[nH]c2cc(C(F)(F)F)ccc21,16.4 µM (active),
O=C(OCC(=O)N1CCCCC1)c1ccc(OC(F)(F)F)cc1,,-11.7%
CCOC(=O)CCc1c(C)c2ccc(OCc3nn[nH]n3)c(C)c2oc1=O,inactive,
